Data on 4 compounds can be found in PubChem BioAssay (EPA / NIEHS).

A short description of assay [1]: ATG_M_32_CIS: Attagene CIS-FACTORIAL HepG2 Assay for M32 Transcription Factor (Internal Marker) (AID 2282949).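 Also: background control marker of the multiplexed CIS panel rather than a real target.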 As to conditions: HepG2 Attagene cis-factorial M32 reporter, mRNA; actives raise or lower the signal. The method in brief: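 Using DMSO as baseline, bidirectional curve fits were applied to reporter mRNA signals. These came from transiently transfected HepG2 cells exposed for 24 h, with RNA analysed by RT-PCR, FAM primer extension, HpaI digestion and CE.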

Assay [2] in a line: ATG_M_06_CIS: Attagene CIS-FACTORIAL HepG2 Assay for M06 Transcription Factor (Internal Marker) (AID 2282950). Particulars: HepG2 Attagene CIS-FACTORIAL M06 internal marker reporter; actives raise or lower the signal. The method in brief:
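Serves as a background control readout. Transfected HepG2 exposed to compounds for 24 h, then reporter transcripts quantified by fluorescent RT-PCR and capillary electrophoresis. Both directions fitted against DMSO baseline.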

The target in assay [3] is Hypoxia-inducible factor 1-alpha (Homo sapiens) (UniProt Q16665). Briefly: ATG_HIF1a_CIS: Attagene CIS-FACTORIAL HepG2 Assay for human Hypoxia Inducible Factor 1 (HIF1A) (AID 2282951). As to conditions: HepG2 Attagene cis-factorial HIF1a reporter transcription; actives raise or lower the signal. The method, boiled down:
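Measures endogenous transcription-factor activity through cis-regulated reporter mRNA in HepG2. Cells dosed 24 h; transcripts quantified by RT-PCR with 6-FAM-labelled products separated by capillary electrophoresis; DMSO serves as negative control.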

The target in assay [4] is Hepatocyte nuclear factor 6 (Homo sapiens) (UniProt Q9UBC0). Briefly: ATG_HNF6_CIS: Attagene CIS-FACTORIAL HepG2 Assay for human Hepatocyte Nuclear Factor 6 (HNF6) (AID 2282952). Particulars: HepG2 Attagene cis-factorial HNF6 reporter transcription; actives raise or lower the signal. The method, boiled down: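 Endogenous transcription factor activity in human HepG2 liver cells was captured through cis-regulated reporter constructs. After 24 h treatment, reporter mRNA was measured by RT-PCR with capillary electrophoresis, and activity was fitted in both directions relative to DMSO.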

A short description of assay [5]: ATG_MRE_CIS: Attagene CIS-FACTORIAL HepG2 Assay for human Metal Responsive Element (MRE) (AID 2282954). As to conditions: HepG2 MRE cis-reporter transcription, Attagene multiplex; actives raise or lower the signal. The method in brief: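 RT-PCR/capillary electrophoresis readout of reporter mRNA, 24 h post-dosing, in HepG2 cells transfected with multiplexed cis-regulated reporter constructs. Gain or loss of signal fitted bidirectionally against DMSO baseline.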

Assay [6] can be described thus: ATG_PBREM_CIS: Attagene CIS-FACTORIAL HepG2 Assay for human Phenobarbital-responsive Enhancer Module (PBREM) (AID 2282955). As to conditions: HepG2 PBREM cis-reporter, Attagene multiplexed transcription; actives raise or lower the signal. The method, boiled down: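 Fluorescence of labelled reporter cDNA fragments, resolved by capillary electrophoresis, gives mRNA induction in transfected HepG2 cells treated for 24 h; DMSO serves as negative control and baseline.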

Assay [7] addresses Paired box protein Pax-6 (Homo sapiens) (UniProt P26367). Briefly: ATG_Pax6_CIS: Attagene CIS-FACTORIAL HepG2 Assay for human Paired Box 6 (PAX6) (AID 2282956). Particulars: HepG2 CIS-FACTORIAL PAX6 reporter transcription, RNA readout; actives raise or lower the signal. The method in brief: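 Read-out is reporter transcript level, measured by RT-PCR with fluorescent primer extension and capillary electrophoresis after 24 h dosing of transfected HepG2 cells. Activity in either direction fitted relative to DMSO control.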

A short description of assay [8]: ATG_PXRE_CIS: Attagene CIS-FACTORIAL HepG2 Assay for human Pregnane X Receptor Element (PXRE) (AID 2282957). As to conditions: HepG2 Attagene CIS-FACTORIAL PXRE reporter, mRNA; actives raise or lower the signal. The method, boiled down: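 Endogenous transcription factor activity in HepG2 was gauged through induction of reporter mRNA driven by a cis-regulating promoter element, sampled 24 h post-treatment. Activity was fitted in both directions against DMSO negative control.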

A short description of assay [9]: ATG_PPRE_CIS: Attagene CIS-FACTORIAL HepG2 Assay for human Peroxisome Proliferator-activated Response Element (PPRE) (AID 2282958). Particulars: HepG2 PPRE cis-element reporter, Attagene transcription factor profiling; actives raise or lower the signal. The method, boiled down: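 Cells are first transfected transiently with the multiplexed reporter library, then dosed for 24 h. Total RNA is reverse-transcribed, amplified, fluorescently end-labeled and HpaI-cut before capillary electrophoresis; activity is fitted bidirectionally against DMSO controls.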

Assay [10] is described as follows: ATG_RORE_CIS: Attagene CIS-FACTORIAL HepG2 Assay for human RAR-related Orphan Receptor Element (RORE) (AID 2282959). Particulars: HepG2 Attagene cis-factorial RORE reporter, mRNA; actives raise or lower the signal. The method in brief:
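Cells were HepG2 carrying transfected cis-regulated reporter constructs, dosed for 24 hours. Total RNA was reverse-transcribed and reporter cDNA amplified, fluorescently labeled and sized by capillary electrophoresis. Activity was fitted bidirectionally relative to DMSO.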

The target of assay [11] is Transcription factor Sp1 (Homo sapiens) (UniProt P08047). Briefly: ATG_Sp1_CIS: Attagene CIS-FACTORIAL HepG2 Assay for human Specificity Protein 1 (Sp1) (AID 2282961). As to conditions: HepG2 Sp1 cis-reporter transcription, actives raise or lower the signal. The method, boiled down:
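Endogenous Sp1 activity was gauged in human liver HepG2 cells bearing transfected reporter units under a cis-regulating promoter. After 24 h dosing, reporter mRNA was quantified by RT-PCR with capillary electrophoresis, and activity fitted bidirectionally versus DMSO.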

Assay [12] is described as follows: ATG_SREBP_CIS: Attagene CIS-FACTORIAL HepG2 Assay for human Sterol Regulatory Element Binding (SREBP) (AID 2282962). As to conditions: HepG2 Attagene cis-factorial SREBP reporter, mRNA; actives raise or lower the signal. The method, boiled down:
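Endogenous SREBP activity read as cis-element-driven reporter transcript in transiently transfected HepG2, 24 h post-dosing; quantified via RT-PCR plus capillary electrophoresis of fluorescent fragments. Gain or loss of signal fitted relative to DMSO baseline.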

The target in assay [13] is Signal transducer and activator of transcription 3 (Homo sapiens) (UniProt P40763). As to the kind of experiment: ATG_STAT3_CIS: Attagene CIS-FACTORIAL HepG2 Assay for human Signal Transducer and Activator of Transcription 3 (STAT3) (AID 2282963). As to conditions: HepG2, Attagene cis-factorial STAT3 reporter transcription; actives raise or lower the signal. The method in brief:
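Readout: fluorescent reporter mRNA fragments resolved by capillary electrophoresis. Setup: HepG2 transfected with MRTUs reporting endogenous transcription-factor activity, dosed 24 h. Gain or loss of signal fitted bidirectionally against DMSO control.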

The nature of assay [14]: ATG_TA_CIS: Attagene CIS-FACTORIAL HepG2 Assay for human TA Basal Promoter (AID 2282964). As to conditions: HepG2 Attagene CIS-factorial TA basal promoter reporter; actives raise or lower the signal. The method, boiled down: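 Background-control readout: TA basal promoter reporter mRNA, fitted in both directions relative to DMSO. Measured by RT-PCR and capillary electrophoresis 24 hours after treating HepG2 human liver cells transiently carrying multiplexed cis-regulated reporter constructs.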

Assay [15] in a line: ATG_TCF_b_cat_CIS: Attagene CIS-FACTORIAL HepG2 Assay for human T-Cell-Factor with beta-catenin (TCF/b-cat) (AID 2282965). As to conditions: HepG2 TCF/beta-catenin cis-reporter transcription, actives raise or lower the signal. The method, boiled down: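 Cells of the HepG2 line carry transiently transfected reporter units whose promoters respond to endogenous factors. Twenty-four hours post-dosing, reporter mRNA induction is measured by fluorescent RT-PCR and capillary electrophoresis, with DMSO as baseline.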

Assay [16] in a line: ATG_TAL_CIS: Attagene CIS-FACTORIAL HepG2 Assay for human TAL Basal Promoter (AID 2282966).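 Also: background control endpoint measuring basal TAL promoter reporter mRNA not a specific factor.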 As to conditions: HepG2 Attagene cis-factorial TAL promoter reporter; actives raise or lower the signal. The method, boiled down:
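Endogenous transcription-factor activity is sensed in HepG2 cells through transfected cis-promoter reporter constructs. After 24 h dosing, reporter transcripts are quantified by RT-PCR and capillary electrophoresis. Gain or loss of signal is fitted relative to DMSO.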

A short description of assay [17]: ATG_TGFb_CIS: Attagene CIS-FACTORIAL HepG2 Assay for human Transforming Growth Factor (TGF) (AID 2282967). Particulars: HepG2 Attagene CIS TGFb reporter, mRNA transcription; actives raise or lower the signal. The method, boiled down:
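Endogenous TGFB1-linked transcription factor activity read as reporter mRNA via RT-PCR and capillary electrophoresis, 24 h after dosing transiently transfected HepG2 cells. Gain or loss of signal fitted relative to DMSO.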

In assay [18] the target is Heat shock factor protein 1 (Homo sapiens) (UniProt Q00613). As to the kind of experiment: ATG_HSE_CIS: Attagene CIS-FACTORIAL HepG2 Assay for human Heat Shock Transcription Factor 1 (HSE) (AID 2282953). As to conditions: HepG2 HSE cis-reporter, Attagene RNA transcription; actives raise or lower the signal. The method, boiled down: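 Endogenous transcription factor activity in transiently transfected HepG2, read as reporter mRNA by RT-PCR with fluorescent capillary electrophoresis after 24 h. Gain or loss of signal fitted versus DMSO baseline.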

Assay [19] is described as follows: ATG_Sox_CIS: Attagene CIS-FACTORIAL HepG2 Assay for human SRY-box transcription factor (SOX) (AID 2282960). Particulars: HepG2 Attagene cis-factorial SOX reporter, mRNA; actives raise or lower the signal. The method, boiled down: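 Transient MRTU transfection of HepG2; 24 h compound incubation; TriZol RNA, oligo(dT) RT, PCR, 6-FAM primer extension, HpaI cut, CE. Bidirectional fit, DMSO = baseline.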

Assay [20] in a line: ATG_VDRE_CIS: Attagene CIS-FACTORIAL HepG2 Assay for human Vitamin D Receptor Element (VDRE) (AID 2282968). Particulars: HepG2 VDRE cis-reporter transcription, actives raise or lower the signal. The method in brief:
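Transient MRTU transfection of HepG2, 24 h compound exposure. Readout: reporter transcripts via RT-PCR and capillary electrophoresis, fluorescence. Bidirectional fit vs DMSO.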

The source made the active and inactive calls. The calls were made as follows: active = hit-call score of the fitted dose curve at least 0.9, where 1 is the maximum; inactive = score below 0.9.

Signal transducer and activator of transcription 3 (Homo sapiens), sequence (P40763 whole entry, looked up, the tested form may be a part): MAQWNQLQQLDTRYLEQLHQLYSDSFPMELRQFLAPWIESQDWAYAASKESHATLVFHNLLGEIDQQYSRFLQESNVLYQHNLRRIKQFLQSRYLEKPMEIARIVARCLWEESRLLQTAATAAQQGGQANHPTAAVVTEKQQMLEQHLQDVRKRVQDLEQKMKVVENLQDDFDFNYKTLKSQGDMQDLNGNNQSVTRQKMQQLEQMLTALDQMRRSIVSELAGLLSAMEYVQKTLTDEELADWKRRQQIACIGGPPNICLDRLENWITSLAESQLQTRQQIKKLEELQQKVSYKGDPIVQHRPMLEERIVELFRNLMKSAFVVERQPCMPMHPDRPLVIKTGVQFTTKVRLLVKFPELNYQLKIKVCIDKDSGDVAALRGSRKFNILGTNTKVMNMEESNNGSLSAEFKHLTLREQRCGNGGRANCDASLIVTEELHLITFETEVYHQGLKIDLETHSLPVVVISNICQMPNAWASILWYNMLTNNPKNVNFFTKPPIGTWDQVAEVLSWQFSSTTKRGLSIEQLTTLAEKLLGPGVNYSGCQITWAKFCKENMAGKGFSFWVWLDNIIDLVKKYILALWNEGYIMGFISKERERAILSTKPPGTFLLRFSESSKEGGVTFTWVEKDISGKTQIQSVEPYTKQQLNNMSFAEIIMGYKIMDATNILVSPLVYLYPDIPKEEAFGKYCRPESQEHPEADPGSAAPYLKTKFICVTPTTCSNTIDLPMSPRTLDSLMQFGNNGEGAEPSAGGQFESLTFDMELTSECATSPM
Transcription factor Sp1 (Homo sapiens), sequence (P08047 whole entry, looked up): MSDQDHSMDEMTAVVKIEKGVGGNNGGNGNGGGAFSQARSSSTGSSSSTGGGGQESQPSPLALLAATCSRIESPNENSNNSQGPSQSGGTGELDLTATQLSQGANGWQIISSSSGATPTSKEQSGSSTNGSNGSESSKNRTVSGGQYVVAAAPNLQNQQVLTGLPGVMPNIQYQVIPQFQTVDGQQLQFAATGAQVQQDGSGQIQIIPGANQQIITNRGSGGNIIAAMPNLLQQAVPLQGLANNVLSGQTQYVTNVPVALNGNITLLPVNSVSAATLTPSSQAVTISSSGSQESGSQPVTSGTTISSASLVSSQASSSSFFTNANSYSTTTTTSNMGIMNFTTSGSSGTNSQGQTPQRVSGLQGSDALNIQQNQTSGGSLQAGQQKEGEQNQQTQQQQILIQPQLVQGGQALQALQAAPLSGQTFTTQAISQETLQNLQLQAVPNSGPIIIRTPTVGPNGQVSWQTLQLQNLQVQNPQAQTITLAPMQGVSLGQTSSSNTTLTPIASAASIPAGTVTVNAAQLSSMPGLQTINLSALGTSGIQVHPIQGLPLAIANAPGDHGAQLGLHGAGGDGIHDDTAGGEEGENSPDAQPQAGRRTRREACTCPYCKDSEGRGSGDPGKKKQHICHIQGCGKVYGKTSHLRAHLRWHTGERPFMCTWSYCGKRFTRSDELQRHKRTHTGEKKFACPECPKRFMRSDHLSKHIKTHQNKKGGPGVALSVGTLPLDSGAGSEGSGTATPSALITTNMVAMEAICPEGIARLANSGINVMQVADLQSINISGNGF
Hypoxia-inducible factor 1-alpha (Homo sapiens), sequence (Q16665 whole entry, looked up): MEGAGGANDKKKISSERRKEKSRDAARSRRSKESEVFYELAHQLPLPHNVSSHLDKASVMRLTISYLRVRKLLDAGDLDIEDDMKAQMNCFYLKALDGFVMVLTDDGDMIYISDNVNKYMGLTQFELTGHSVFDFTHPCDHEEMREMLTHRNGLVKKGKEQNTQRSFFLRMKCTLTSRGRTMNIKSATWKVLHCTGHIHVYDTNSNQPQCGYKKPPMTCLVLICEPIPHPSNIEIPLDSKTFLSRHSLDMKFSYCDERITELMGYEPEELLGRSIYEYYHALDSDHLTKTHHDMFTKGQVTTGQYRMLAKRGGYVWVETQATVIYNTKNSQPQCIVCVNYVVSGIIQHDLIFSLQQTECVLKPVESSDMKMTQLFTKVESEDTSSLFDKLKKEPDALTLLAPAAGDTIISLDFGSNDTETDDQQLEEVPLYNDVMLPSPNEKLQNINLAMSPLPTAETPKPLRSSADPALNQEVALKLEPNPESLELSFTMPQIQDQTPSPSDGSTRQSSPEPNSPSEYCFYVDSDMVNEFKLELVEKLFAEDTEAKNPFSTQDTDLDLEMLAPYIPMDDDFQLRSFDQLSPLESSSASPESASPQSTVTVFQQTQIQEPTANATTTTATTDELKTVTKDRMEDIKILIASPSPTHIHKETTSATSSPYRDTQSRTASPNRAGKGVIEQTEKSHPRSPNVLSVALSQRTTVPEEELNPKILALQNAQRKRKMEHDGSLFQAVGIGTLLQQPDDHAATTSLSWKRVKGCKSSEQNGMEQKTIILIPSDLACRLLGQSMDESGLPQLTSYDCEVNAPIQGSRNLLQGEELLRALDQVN
Hepatocyte nuclear factor 6 (Homo sapiens), sequence (Q9UBC0 whole entry, looked up): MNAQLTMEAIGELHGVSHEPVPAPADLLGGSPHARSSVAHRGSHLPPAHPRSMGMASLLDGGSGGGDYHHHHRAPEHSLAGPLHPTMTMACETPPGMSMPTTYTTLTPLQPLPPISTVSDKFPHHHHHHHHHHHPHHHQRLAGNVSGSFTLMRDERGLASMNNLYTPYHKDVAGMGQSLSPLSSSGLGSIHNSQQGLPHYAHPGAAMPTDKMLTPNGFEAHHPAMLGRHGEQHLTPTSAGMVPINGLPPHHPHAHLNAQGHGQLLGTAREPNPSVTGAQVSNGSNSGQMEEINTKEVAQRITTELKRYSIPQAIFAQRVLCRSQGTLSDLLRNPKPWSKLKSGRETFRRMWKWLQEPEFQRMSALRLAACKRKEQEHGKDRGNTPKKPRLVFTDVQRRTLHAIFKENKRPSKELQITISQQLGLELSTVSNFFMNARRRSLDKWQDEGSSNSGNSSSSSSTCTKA
Paired box protein Pax-6 (Homo sapiens), sequence (P26367 whole entry, looked up): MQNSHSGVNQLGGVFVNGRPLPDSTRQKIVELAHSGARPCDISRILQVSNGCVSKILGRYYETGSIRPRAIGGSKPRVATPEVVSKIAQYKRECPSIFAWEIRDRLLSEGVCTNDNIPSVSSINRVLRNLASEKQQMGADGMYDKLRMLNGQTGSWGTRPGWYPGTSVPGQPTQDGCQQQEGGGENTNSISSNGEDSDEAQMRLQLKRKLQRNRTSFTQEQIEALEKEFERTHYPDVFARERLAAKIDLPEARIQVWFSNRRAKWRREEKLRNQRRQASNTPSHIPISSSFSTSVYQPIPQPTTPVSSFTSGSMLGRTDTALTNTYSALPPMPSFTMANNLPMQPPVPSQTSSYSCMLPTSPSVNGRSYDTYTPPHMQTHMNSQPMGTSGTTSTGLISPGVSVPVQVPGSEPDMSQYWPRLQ
Heat shock factor protein 1 (Homo sapiens), sequence (Q00613 whole entry, looked up): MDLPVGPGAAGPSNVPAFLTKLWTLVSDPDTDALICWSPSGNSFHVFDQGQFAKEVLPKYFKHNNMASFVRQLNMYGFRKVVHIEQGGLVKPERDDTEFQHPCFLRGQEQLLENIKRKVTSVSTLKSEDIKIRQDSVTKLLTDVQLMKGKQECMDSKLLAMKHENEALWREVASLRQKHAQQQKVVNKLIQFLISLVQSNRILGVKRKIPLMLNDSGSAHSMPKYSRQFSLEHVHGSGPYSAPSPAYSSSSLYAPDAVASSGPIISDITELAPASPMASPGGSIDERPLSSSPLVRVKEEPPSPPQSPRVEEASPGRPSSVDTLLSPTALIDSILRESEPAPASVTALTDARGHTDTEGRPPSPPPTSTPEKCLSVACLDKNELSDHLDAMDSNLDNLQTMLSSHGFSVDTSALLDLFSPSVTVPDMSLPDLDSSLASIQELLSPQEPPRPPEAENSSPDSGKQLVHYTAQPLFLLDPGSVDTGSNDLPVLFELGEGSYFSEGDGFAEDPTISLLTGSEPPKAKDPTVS

As to `COC(=O)Nc1cccc(OC(=O)Nc2cccc(C)c2)c1`, the result in assay [1], in [2], in [3], in [4], in assay [5] and in assay [6] was inactive. For the same compound, the compound was called inactive in [7], in assay [8], in assay [9], in assay [10], in assay [11] and in [12]. Besides, the compound was classed as inactive in [13], in assay [14], in assay [15], in [16] and in [17].

Consider `Cc1c([N+](=O)[O-])c(C)c([N+](=O)[O-])c(C(C)(C)C)c1[N+](=O)[O-]`, for which the call in [1], in assay [2], in assay [3], in assay [4], in assay [18] and in assay [9] was inactive. Moreover, the call in assay [10], in [19], in assay [11], in [12], in [13] and in assay [14] was inactive. The call in [15], in assay [16] and in [17] was inactive. Besides, the AC50 (usually the midpoint of the concentration-response curve, whichever way the signal moves) in [5] was 64.1 µM (active); in assay [8], 1.54 µM (active); in assay [20], 1.84 µM (active).

With `Clc1cccc(Cl)c1Cl`, the compound was classed as inactive in assay [1], in [2], in assay [3], in [4], in assay [18] and in [5]. The call in assay [7], in [9], in assay [10], in [19], in assay [11] and in [13] was inactive. In addition, the outcome in assay [14], in assay [15], in [16], in assay [17] and in assay [20] was inactive.

Turning to `CN(C)CCN(C)C`, the call in assay [1], in assay [2], in [3], in [4], in assay [5] and in assay [9] was inactive. Further, the result in assay [10], in assay [19], in assay [11], in [12], in [13] and in assay [14] was inactive. Also, the result in assay [16], in assay [17] and in assay [20] was inactive.
